Data from PubChem BioAssay (EPA / NIEHS).
Results filed as inconclusive are left out. Calls of active or inactive are those of the source. Rule for the calls, unless noted: active = hit-call score of the fitted dose curve at least 0.9, where 1 is the maximum; inactive = score below 0.9.

Assays:
[1] = molecular target: human Thyroid Receptor alpha (THRa1), THRA (gene 7067) (UniProt P10827); assay: ATG_THRa1_TRANS: Attagene TRANS-FACTORIAL HepG2 Assay for human Thyroid Receptor alpha (THRa1) (AID 2283014; active = hit-call score of the fitted dose curve at least 0.9, where 1 is the maximum)
human Thyroid Receptor alpha (THRa1), THRA (gene 7067), sequence (P10827 whole entry, looked up, the tested form may be a part): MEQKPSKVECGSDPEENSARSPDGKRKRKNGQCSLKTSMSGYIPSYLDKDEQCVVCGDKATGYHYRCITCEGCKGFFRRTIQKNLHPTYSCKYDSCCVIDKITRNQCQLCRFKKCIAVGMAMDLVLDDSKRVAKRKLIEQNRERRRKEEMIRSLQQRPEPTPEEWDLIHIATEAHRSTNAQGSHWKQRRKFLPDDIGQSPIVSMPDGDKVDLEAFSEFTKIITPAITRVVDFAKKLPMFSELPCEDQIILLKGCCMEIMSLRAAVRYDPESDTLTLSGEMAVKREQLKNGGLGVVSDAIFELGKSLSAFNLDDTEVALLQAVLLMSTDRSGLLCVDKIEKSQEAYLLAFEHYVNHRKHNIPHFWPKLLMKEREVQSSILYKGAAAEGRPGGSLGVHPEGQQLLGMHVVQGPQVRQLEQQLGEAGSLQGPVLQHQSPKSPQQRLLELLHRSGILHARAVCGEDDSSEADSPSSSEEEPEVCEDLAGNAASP
Procedure, shortened: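 Transient HepG2 transfection, NR-Gal4 chimera driving GAL4-UAS reporters; 24 h compound exposure; total RNA, oligo(dT) RT, PCR, fluorescent primer extension, capillary electrophoresis. Upward direction vs DMSO control.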

[2] = molecular target: human Vitamin D Receptor (VDR), VDR (gene 7421) (UniProt P11473); assay: ATG_VDR_TRANS: Attagene TRANS-FACTORIAL HepG2 Assay for human Vitamin D Receptor (VDR) (AID 2283022; active = hit-call score of the fitted dose curve at least 0.9, where 1 is the maximum)
human Vitamin D Receptor (VDR), VDR (gene 7421), sequence (P11473 whole entry, looked up, the tested form may be a part): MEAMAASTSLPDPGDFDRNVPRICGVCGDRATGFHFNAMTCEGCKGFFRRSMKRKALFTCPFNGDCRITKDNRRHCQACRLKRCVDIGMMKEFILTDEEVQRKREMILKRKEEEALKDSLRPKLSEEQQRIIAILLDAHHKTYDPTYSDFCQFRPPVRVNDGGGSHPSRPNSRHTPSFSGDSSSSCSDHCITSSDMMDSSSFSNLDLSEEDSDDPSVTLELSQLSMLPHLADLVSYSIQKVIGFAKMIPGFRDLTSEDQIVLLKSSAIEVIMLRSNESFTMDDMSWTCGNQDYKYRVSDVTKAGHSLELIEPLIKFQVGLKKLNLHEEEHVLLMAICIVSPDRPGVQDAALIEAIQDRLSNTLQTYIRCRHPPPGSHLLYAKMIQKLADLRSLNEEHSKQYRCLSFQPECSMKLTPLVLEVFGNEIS
Procedure, shortened: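 RT-PCR/capillary electrophoresis read-out of reporter mRNA induction in transiently transfected HepG2; 24 h dosing; chimeric NR-Gal4 (TRANS format); gain-of-signal fit against DMSO baseline.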

[3] = read-out: E-selectin (Homo sapiens) (UniProt P16581); assay: BSK_3C_Eselectin: BioMAP Diversity Plus: 3C Assay for Eselectin Biomarker Activity (AID 2283015); details: primary human endothelial cells (HUVEC); actives raise or lower the signal;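 note: cell surface E-selectin protein quantified by ELISA 24 h after dosing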
Procedure, shortened: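 HUVEC, 3C stimulation; compound exposure 24 h; E-selectin by ELISA; gain- or loss-of-signal fitted bidirectionally vs DMSO baseline.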

[4] = read-out: Interleukin-1 alpha (IL1a), IL1A (gene 3552); assay: BSK_BE3C_IL1a: BioMAP Diversity Plus: BE3C Assay for Interleukin-1 alpha (IL1a) Biomarker Activity (AID 2283016); details: primary human bronchial epithelial cells; actives raise or lower the signal
Procedure, shortened: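 Cultures of primary human bronchial epithelial cells receive test chemical. After 24 h, IL-1a is quantified by ELISA, while parallel wells are fixed in TCA and SRB-stained for total protein. Changes in either direction are fitted relative to DMSO.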

[5] = read-out: Monocyte Chemoattractant Protein-1 (MCP1), CCL2 (gene 6347); assay: BSK_3C_MCP1: BioMAP Diversity Plus: 3C Assay for Monocyte Chemoattractant Protein-1 (MCP1) Biomarker Activity (AID 2283017); details: primary human endothelial cells (HUVEC); actives raise or lower the signal
Procedure, shortened: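 HUVEC, 3C system; 24 h chemical exposure; MCP-1 by ELISA; bidirectional curve fit vs DMSO baseline.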

[6] = read-out: Monocyte Chemoattractant Protein-1 (MCP1), CCL2 (gene 6347); assay: BSK_4H_MCP1: BioMAP Diversity Plus: 4H Assay for Monocyte Chemoattractant Protein-1 (MCP1) Biomarker Activity (AID 2283018); details: primary human endothelial cells (HUVEC); actives raise or lower the signal
Procedure, shortened: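 Readout: MCP-1 ELISA on compound-treated HUVEC, sampled 24 h post-dosing. Baseline and negative control DMSO; bidirectional fit. Overt toxicity checked alongside by sulforhodamine B protein staining at time of biomarker measurement.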

[7] = read-out: Human Leukocyte Antigen - DR isotype (HLADR), HLA-DRA (gene 3122); assay: BSK_3C_HLADR: BioMAP Diversity Plus: 3C Assay for Human Leukocyte Antigen - DR isotype (HLADR) Biomarker Activity (AID 2283019); details: primary human endothelial cells (HUVEC); actives raise or lower the signal;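 note: ELISA of cell-surface HLA-DR on HUVEC 24 h after dosing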
Procedure, shortened: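 HUVEC, 3C stimulation, 24 h post-dose; HLA-DR by ELISA; bidirectional curve fit vs DMSO baseline; gain or loss of signal scored.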

[8] = read-out: Interleukin-8 (IL8), CXCL8 (gene 3576); assay: BSK_3C_IL8: BioMAP Diversity Plus: 3C Assay for Interleukin-8 (IL8) Biomarker Activity (AID 2283020); details: primary human endothelial cells (HUVEC); actives raise or lower the signal
Procedure, shortened: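 Human vascular endothelial cells (umbilical vein) in the 3C system; IL-8 level detected by ELISA at 24 h post-dose, with DMSO as baseline.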

[9] = read-out: Monokine induced gamma interferon (MIG), CXCL9 (gene 4283); assay: BSK_3C_MIG: BioMAP Diversity Plus: 3C Assay for Monokine induced gamma interferon (MIG) Biomarker Activity (AID 2283021); details: primary human endothelial cells (HUVEC); actives raise or lower the signal
Procedure, shortened: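 After 24 h of treatment, human umbilical vein endothelial cultures (3C system) had their MIG biomarker level determined by ELISA, with DMSO serving as negative control.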

[10] = BSK_3C_SRB: Viability Assessment in the BioMAP Diversity Plus: 3C Assay (AID 2283023); details: primary human endothelial cells (HUVEC);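 note: cells read 24 h after compound dosing; fitted both ways against DMSO so a hit may be signal rise or drop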
Procedure, shortened: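 HUVEC, 24 h post-dose; 10% TCA fix, 0.1% SRB stain, A560 nm. Bidirectional curve fit vs DMSO negative control.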

[11] = read-out: Matrix Metallopeptidase 1 (MMP1), MMP1 (gene 4312); assay: BSK_BE3C_MMP1: BioMAP Diversity Plus: BE3C Assay for Matrix Metallopeptidase 1 (MMP1) Biomarker Activity (AID 2283024); details: primary human bronchial epithelial cells; actives raise or lower the signal
Procedure, shortened: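 Dose cells, wait 24 h, run MMP1 ELISA; cells are human bronchial epithelial primaries. Both increases and decreases relative to DMSO counted.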

[12] = read-out: Pselectin, SELP (gene 6403); assay: BSK_4H_Pselectin: BioMAP Diversity Plus: 4H Assay for Pselectin Biomarker Activity (AID 2283026); details: primary human endothelial cells (HUVEC); actives raise or lower the signal
Procedure, shortened: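 Human vascular endothelium from umbilical vein; P-selectin measured by ELISA at 24 h post-dose, with cytotoxicity checked by sulforhodamine B total-protein staining in parallel cultures (0.1% SRB after 10% TCA fixation, read at 560 nm).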

[13] = BSK_BE3C_SRB: Viability Assessment in the BioMAP Diversity Plus: BE3C Assay (AID 2283028); details: primary human bronchial epithelial cells
Procedure, shortened: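 Primary human bronchial epithelium; chemical dosing, 24 h; 10% TCA fix, 0.1% SRB stain, A560; bidirectional fit vs DMSO baseline.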

[14] = read-out: Thrombomodulin, THBD (gene 7056); assay: BSK_3C_Thrombomodulin: BioMAP Diversity Plus: 3C Assay for Thrombomodulin Biomarker Activity (AID 2283029); details: primary human endothelial cells (HUVEC); actives raise or lower the signal
Procedure, shortened: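 Thrombomodulin ELISA, human primary HUVEC, 24 h post-dose; data fitted in both directions relative to DMSO.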

[15] = read-out: Vascular endothelial growth factor receptor 2 (Homo sapiens) (UniProt P35968); assay: BSK_4H_VEGFRII: BioMAP Diversity Plus: 4H Assay for Vascular endothelial growth factor receptor 2 (VEGFR2) Biomarker Activity (AID 2283031); details: primary human endothelial cells (HUVEC); actives raise or lower the signal
Procedure, shortened: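 HUVEC (human primary), 4H system; 24 h post-dose; VEGFRII by ELISA; bidirectional curve fit vs DMSO baseline; gain or loss of signal scored.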

[16] = read-out: Human Leukocyte Antigen - DR isotype (HLADR), HLA-DRA (gene 3122); assay: BSK_BE3C_HLADR: BioMAP Diversity Plus: BE3C Assay for Human Leukocyte Antigen - DR isotype (HLADR) Biomarker Activity (AID 2283032); details: primary human bronchial epithelial cells; actives raise or lower the signal
Procedure, shortened: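 Signal came from an ELISA for HLA-DR in human bronchial epithelial primary cells harvested 24 h after treatment; gain- and loss-of-signal fitting used DMSO controls as reference.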

[17] = read-out: Vascular cell adhesion molecule 1 (VCAM1), VCAM1 (gene 7412); assay: BSK_4H_VCAM1: BioMAP Diversity Plus: 4H Assay for Vascular cell adhesion molecule 1 (VCAM1) Biomarker Activity (AID 2283033); details: primary human endothelial cells (HUVEC); actives raise or lower the signal;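 note: cell-surface VCAM-1 protein measured by ELISA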
Procedure, shortened: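 Endpoint derived from bidirectional fitting against DMSO controls of VCAM-1 ELISA signal in umbilical vein endothelial cells sampled at 24 h following treatment.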

[18] = read-out: Interferon-gamma inducible Protein 10 (IP10), CXCL10 (gene 3627); assay: BSK_BE3C_IP10: BioMAP Diversity Plus: BE3C Assay for Interferon-gamma inducible Protein 10 (IP10) Biomarker Activity (AID 2283034); details: primary human bronchial epithelial cells; actives raise or lower the signal
Procedure, shortened: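 Using primary human bronchial epithelial cultures, the assay captures IP-10 by ELISA one day (24 h) after exposure. Parallel SRB staining of total protein flags overt cytotoxicity. Fits run bidirectionally relative to DMSO.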

[19] = BSK_3C_Vis: BioMAP Diversity Plus: 3C Assay for Morphology Visualization (AID 2283025); details: primary human endothelial cells (HUVEC);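 note: fitted both ways so gain or loss versus DMSO counts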
Procedure, shortened: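 Endothelial cells from human umbilical vein were treated with test chemicals for 24 h and inspected by light microscopy for changes in cell conformation.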

Measured: AC50

E-selectin (Homo sapiens), sequence (P16581 whole entry, looked up): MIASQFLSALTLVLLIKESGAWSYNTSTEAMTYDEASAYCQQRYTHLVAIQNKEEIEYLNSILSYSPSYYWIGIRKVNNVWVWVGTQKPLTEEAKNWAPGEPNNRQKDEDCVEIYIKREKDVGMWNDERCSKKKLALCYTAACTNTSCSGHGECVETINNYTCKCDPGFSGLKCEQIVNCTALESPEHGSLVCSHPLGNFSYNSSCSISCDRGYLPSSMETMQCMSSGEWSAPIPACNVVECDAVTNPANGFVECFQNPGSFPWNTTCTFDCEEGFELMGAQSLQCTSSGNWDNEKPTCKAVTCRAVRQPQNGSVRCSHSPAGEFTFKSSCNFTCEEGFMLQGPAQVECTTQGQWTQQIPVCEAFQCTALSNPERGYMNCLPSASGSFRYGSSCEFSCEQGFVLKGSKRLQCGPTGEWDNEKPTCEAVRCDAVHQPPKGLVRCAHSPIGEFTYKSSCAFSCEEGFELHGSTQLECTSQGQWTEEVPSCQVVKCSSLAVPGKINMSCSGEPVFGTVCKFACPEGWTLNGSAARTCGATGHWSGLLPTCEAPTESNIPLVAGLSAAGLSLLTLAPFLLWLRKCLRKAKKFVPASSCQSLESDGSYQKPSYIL

CN(C)CCCN(C)C
inactive: [1] | [2]

CCOC(=O)NNc1nncc2ccccc12
inactive: [1] | [2]

CO[Si](OC)(OC)c1ccccc1
not listed: [19]
inactive: all other assays above

O=C1CCCN1CCO
not listed: [19]
inactive: all other assays above

CC(C)C(=O)C(C)C
not listed: [2]
inactive: all other assays above

O=c1c2ccccc2oc2ccccc12
active: [4] 173 nM | [11] 139 nM
not listed: [2]
inactive: all other assays above

CC(C)c1ccc(C=O)cc1
inactive: [1] | [2]

CC(=O)[C@H]1[C@H](C#N)C[C@H]2[C@@H]3CC=C4C[C@@H](O)CC[C@]4(C)[C@H]3CC[C@@]21C
inactive: [1] | [2]

COC(=O)c1sccc1S(N)(=O)=O
inactive: [1] | [2]

O=C(O)c1cc(Cl)cc([N+](=O)[O-])c1Cl
inactive: [1] | [2]

CC=CC(=O)N(CC)c1ccccc1C
inactive: [1] | [2]

CCCCNc1ccc(NCCCC)c2c1C(=O)c1ccccc1C2=O
active: [6] 4.19 nM | [11] 6810 nM | [16] 5000 nM | [18] 4330 nM
not listed: [2]
inactive: all other assays above

S=C(NC1CCCCC1)NC1CCCCC1
not listed: [2]
inactive: all other assays above
